Out of some 310,000 compounds screened, about 14,000 (4.5%) showed an effect of 50% or more. Effects have a minus sign here. Many of the other results were omitted from the sample, so strong results are more common in it than they were.

Data on 42 molecules can be found in publication PMC4336329 (PLoS ONE, 2015).
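Further: peak tail current of the secondary pulse compared with the same well before compound.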

For this assay, the target named is human ether-à-go-go-related gene (hERG) potassium channel (human, UniProt Q12809). In words: primary screen, population patch clamp on CHO cells stably expressing hERG; higher = less effect of the substance.
human ether-à-go-go-related gene (hERG) potassium channel, sequence (Q12809 whole entry, looked up): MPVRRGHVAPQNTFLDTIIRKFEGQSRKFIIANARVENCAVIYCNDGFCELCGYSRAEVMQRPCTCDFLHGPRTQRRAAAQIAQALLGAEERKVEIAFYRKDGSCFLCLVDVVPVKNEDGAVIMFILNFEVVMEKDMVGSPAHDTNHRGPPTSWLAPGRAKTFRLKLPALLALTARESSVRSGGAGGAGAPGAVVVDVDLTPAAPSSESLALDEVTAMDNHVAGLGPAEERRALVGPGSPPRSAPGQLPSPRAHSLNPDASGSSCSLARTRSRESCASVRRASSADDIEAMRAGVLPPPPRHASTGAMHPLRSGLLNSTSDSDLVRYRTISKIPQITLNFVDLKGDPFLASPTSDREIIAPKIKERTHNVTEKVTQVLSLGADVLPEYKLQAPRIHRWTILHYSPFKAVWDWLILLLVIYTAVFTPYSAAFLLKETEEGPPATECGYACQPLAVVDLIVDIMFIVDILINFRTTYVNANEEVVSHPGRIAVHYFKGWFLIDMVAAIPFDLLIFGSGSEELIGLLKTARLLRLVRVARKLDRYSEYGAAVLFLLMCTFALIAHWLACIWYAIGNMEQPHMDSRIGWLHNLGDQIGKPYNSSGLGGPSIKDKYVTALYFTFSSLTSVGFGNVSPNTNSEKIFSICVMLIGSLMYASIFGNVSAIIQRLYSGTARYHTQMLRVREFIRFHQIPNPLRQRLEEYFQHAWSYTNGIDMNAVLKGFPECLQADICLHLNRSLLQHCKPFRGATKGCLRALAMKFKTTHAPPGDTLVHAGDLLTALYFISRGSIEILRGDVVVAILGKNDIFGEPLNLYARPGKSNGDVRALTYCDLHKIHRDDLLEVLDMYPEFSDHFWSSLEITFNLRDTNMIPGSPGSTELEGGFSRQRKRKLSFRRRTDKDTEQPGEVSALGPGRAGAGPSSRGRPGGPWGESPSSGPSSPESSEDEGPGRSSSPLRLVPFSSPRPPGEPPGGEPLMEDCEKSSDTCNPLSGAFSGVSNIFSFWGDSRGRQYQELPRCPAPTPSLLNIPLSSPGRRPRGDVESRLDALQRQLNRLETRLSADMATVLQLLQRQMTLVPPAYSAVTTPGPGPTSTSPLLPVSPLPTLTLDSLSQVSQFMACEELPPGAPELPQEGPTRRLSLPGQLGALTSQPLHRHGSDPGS
Consider `COc1ccc(CNC(=O)c2nn(C)c3c2CS(=O)(=O)c2ccccc2-3)cc1`, for which the “hERG current change (%, negative = inhibition) at 10uM” value was -24.5%. Take `CCCCN=Cc1sc2ccc(OCC)cc2c1O`: the “hERG current change (%, negative = inhibition) at 10uM” value is 3.66%. In the case of `CCSc1nnc(NC(=O)c2cccs2)s1`, the “hERG current change (%, negative = inhibition) at 10uM” value is -8.23%. As for `Cc1ccc(OCCOCCNC(C)C)c(Br)c1.O=C(O)C(=O)O`, the “hERG current change (%, negative = inhibition) at 10uM” value was -18.3%.

As for `CCN1CCN(c2nc3c(c(=O)[nH]c(=O)n3C)n2Cc2ccccc2)CC1`, the “hERG current change (%, negative = inhibition) at 10uM” value is on record as -27.7%. The figure for `CCOc1cc2c(cc1OCC)-n1cccc1C(c1cc(C)c(OC)cc1C)NC2.Cl` (stereo not drawn) is -62.1%; for `c1ccc(COc2ccccc2CNC2CCCC2)cc1` it is -39.7%; for `COc1ccc(C(=O)Nc2ccc(Cl)cn2)cc1S(=O)(=O)N1CCCC1` it is -48%. `CSc1nc(O)c(C(c2ccc(OC(C)C)cc2)c2c(O)nc(SC)[nH]c2=O)c(=O)[nH]1`: the “hERG current change (%, negative = inhibition) at 10uM” value was 16.9%. Turning to `CCOC(=O)NNc1ccccc1`, the “hERG current change (%, negative = inhibition) at 10uM” value is 6.88%. In the case of `CCCCOC1CC(c2ccc(OCc3ccc(OC)cc3)c(OC)c2)N(C)O1` (stereo not drawn), the “hERG current change (%, negative = inhibition) at 10uM” value is 3.47%. Turning to `C/C(=C\c1ccccc1)CN1CCC(C(=O)N2CCC(C)CC2)CC1.O=C(O)C(=O)O`, the “hERG current change (%, negative = inhibition) at 10uM” value is recorded as -63%. For `CCC(C)NC(=O)c1cn(CC)c2cc(N3CCN(C(=O)c4ccco4)CC3)c(F)cc2c1=O` (stereo not drawn), the “hERG current change (%, negative = inhibition) at 10uM” value was -55.2%.

On to `O=C(CNC(=S)N(CCCN1CCOCC1)Cc1cccs1)NCCCN1CCOCC1`, for which the “hERG current change (%, negative = inhibition) at 10uM” value turned out to be 15.1%.

Consider `CCC(C)c1ccc2oc(-c3ccc(NC(=O)c4ncn[nH]4)cc3)nc2c1` (stereo not drawn), for which the “hERG current change (%, negative = inhibition) at 10uM” value came to -1.89%. For the molecule `COc1ccc(S(=O)(=O)N(C)c2ccc(C(=O)N3CCOCC3)cc2)cc1`, the “hERG current change (%, negative = inhibition) at 10uM” value is -6.62%. The value for `Cc1ccc(-n2c3c(cc(C(=O)NCc4ccco4)c2=O)C(=O)CCC3)cc1` was -53.8%. In the case of `OCC1(CCOc2ccccc2)CCN(Cc2ccccc2OC(F)F)CC1`, the “hERG current change (%, negative = inhibition) at 10uM” value is recorded as -72.5%.

For the molecule `CCN1CCN(S(=O)(=O)c2cccc3nsnc23)CC1`, the “hERG current change (%, negative = inhibition) at 10uM” value was -5.57%. The figure for `CCS(=O)(=O)c1ccc2oc(Nc3ccc(OC)c(OC)c3)nc2c1` is 8.05%.

`O=C(c1ccc(F)cc1)C1CCN(Cc2ccc(F)cc2)CC1`: the “hERG current change (%, negative = inhibition) at 10uM” value was -47.7%. Take `CCCN(CCC)CCCNC(=O)C(NS(=O)(=O)c1ccc2c(c1)CCC(=O)N2)c1ccccc1` (stereo not drawn): the “hERG current change (%, negative = inhibition) at 10uM” value is listed as 20.5%. Consider `Cl.c1coc(CNc2nc(N3CCCCC3)nc3ccccc23)c1`, for which the “hERG current change (%, negative = inhibition) at 10uM” value is -77.5%.

As for `O=C(/C=C(/c1ccc(Cl)cc1)n1cncn1)c1ccccc1`, the “hERG current change (%, negative = inhibition) at 10uM” value was -27.5%. For `CC(C)CCNC(=O)[C@H](Cc1ccccc1)N1Cc2ccccc2C1=O`, the “hERG current change (%, negative = inhibition) at 10uM” value was -11.6%. The value for `Nc1nccnc1C(=O)OCC(=O)c1ccc[nH]1` was -0.119%; that for `Cc1cc2cc(OCc3ccccc3)ccc2n1C` was 18%; that for `CCOC(=O)C1CCN(C(=O)COC(=O)COc2ccc(Cl)cc2)CC1` was 13.3%. The value for `CC(C)CCNC(=O)C(c1ccncc1)N(Cc1cccs1)C(=O)Cn1nnc(-c2ccc(F)cc2)n1` (stereo not drawn) was -8.51%; that for `CCCCCn1cnc2c(sc3nc4c(cc32)CSC(C)(C)C4)c1=O` was -14.5%. As to `O=C(OCC(=O)c1ccc(Cl)s1)c1ccc(CO)cc1`, the “hERG current change (%, negative = inhibition) at 10uM” value is reported as -2.65%. Consider `Cc1cccc(Nc2nnc(SCC(=O)NCc3cccs3)s2)c1`, for which the “hERG current change (%, negative = inhibition) at 10uM” value amounted to 21.9%.

As to `NCCN=C1NS(=O)(=O)c2ccccc21`, the “hERG current change (%, negative = inhibition) at 10uM” value came to 0.316%.

`CC(C)N1CCN(Cc2ccc(OCc3ccccc3)cc2)CC1CCO` (stereo not drawn): the “hERG current change (%, negative = inhibition) at 10uM” value was -51.6%. As for `Cc1ccc(C(=O)N2CCN(c3ccc(Cl)cc3)CC2)cc1`, the “hERG current change (%, negative = inhibition) at 10uM” value was -61.1%. The value for `Cc1cccc(N(Cc2ccccc2)C(=O)c2ccc(F)c(S(=O)(=O)N3CCOCC3)c2)c1` was -50.5%; that for `COc1ccc(-c2nc(CN3CCC(C(=O)NC4CCCC4)CC3)c(C)o2)cc1OC` was -36.4%; that for `O=c1cc(CN2CCN(Cc3ccccc3)CC2)c2cc(O)ccc2o1` was -68.2%. Turning to `CCn1c(SCC(=O)Nc2nncs2)nnc1-c1ccco1`, the “hERG current change (%, negative = inhibition) at 10uM” value was 17.2%. Regarding `O=C(NCCCN1CCC(Cc2ccccc2)CC1)C1CCN(S(=O)(=O)N2CCC3(CC2)OCCO3)CC1`, the “hERG current change (%, negative = inhibition) at 10uM” value is -42.7%. Turning to `N/C(=N\OC(=O)/C=C/c1ccccc1)c1cccnc1`, the “hERG current change (%, negative = inhibition) at 10uM” value was -5.4%. On to `CN(C)S(=O)(=O)c1cccc(NC(=S)N(CCC#N)Cc2cccnc2)c1`, for which the “hERG current change (%, negative = inhibition) at 10uM” value was -7.37%.
